Screening data deposited in PubChem by Buhrlage Lab, Dana-Farber Cancer Institute and Novartis Institutes for BioMedical Research (Cambridge, Mass).
USP17 inh – blocks human USP17 ubiquitin-rhodamine cleavage | purified USP17, Ub-rhodamine cleavage fluorescence, 3 h | inhibition, % at 50 µM | actives 6.5% (n = 47,000) | AID 1645855
OTUD3 inh – human OTUD3 deubiquitinase inhibition. Q5T2D3. purified OTUD3, Ub-rhodamine fluorescence, 2 h. inhibition, % at 25 µM. actives 0.7% (n = 47,000)
Target sequence (Q5T2D3 whole entry, looked up): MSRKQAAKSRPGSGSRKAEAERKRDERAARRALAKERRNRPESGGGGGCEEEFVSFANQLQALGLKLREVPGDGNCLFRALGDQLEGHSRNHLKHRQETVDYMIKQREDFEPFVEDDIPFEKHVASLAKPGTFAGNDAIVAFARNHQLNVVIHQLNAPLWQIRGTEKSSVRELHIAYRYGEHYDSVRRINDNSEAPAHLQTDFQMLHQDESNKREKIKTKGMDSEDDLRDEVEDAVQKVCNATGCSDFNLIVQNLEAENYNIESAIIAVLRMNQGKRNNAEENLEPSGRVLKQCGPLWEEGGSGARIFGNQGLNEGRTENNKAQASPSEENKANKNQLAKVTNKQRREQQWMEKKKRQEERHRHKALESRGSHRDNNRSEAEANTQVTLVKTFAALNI
USP8 block – human USP8 deubiquitinase inhibition. AID 1645853. P40818. purified USP8, Ub-rhodamine cleavage fluorescence, 30 min. inhibition, % at 20 µM. actives 4.2% (n = 47,000)
USP28 block – human USP28 deubiquitinase inhibition; purified USP28, Ub-rhodamine cleavage fluorescence, 30 min; Q96RU2; inhibition, % at 25 µM; actives 3% (n = 47,000)
USP10 inh – inhibitors of human USP10 deubiquitinase; purified USP10, Ub-rhodamine fluorescence, 60 min; inhibition, % at 20 µM; actives 1.1% (n = 47,000); AID 1645856
USP30 block – human USP30 deubiquitinase inhibition; inhibition, % at 25 µM; purified USP30, Ub-rhodamine cleavage fluorescence; Q70CQ3; actives 5.3% (n = 47,000)
An asterisk follows results filed as active. This is a sample that favours compounds with a hit; in the whole collection about 13% have one here. No stated cut-off is given here; in the data, active means inhibition above about 30%; inactive means the rest.

For CCc1ccccc1NC(=O)c1cccc(-n2cnnn2)c1 the results were USP17 inh 6, OTUD3 inh -5, USP8 block -3, USP28 block -3, USP10 inh 0 and USP30 block 0.
`CC(=O)c1cccc(NC(=O)C2CCCN(S(=O)(=O)c3cccnc3)C2)c1` (centres undefined) gave USP17 inh -14, OTUD3 inh -5, USP8 block -8, USP28 block -11, USP10 inh 2 and USP30 block -11.
O=C(NCc1cccnc1)c1cnn2c(C(F)(F)F)cc(-c3ccccc3)nc12 was read as USP17 inh 14, OTUD3 inh 19, USP8 block 0, USP28 block 2, USP10 inh -2 and USP30 block 64*.
`O=C(O)CC1(c2ccc(F)cc2)C2CC3CC(C2)CC1C3` (centres undefined) gave USP17 inh 32*, OTUD3 inh 22, USP8 block 33*, USP28 block 15, USP10 inh 5 and USP30 block 40*.
`O=c1ccc(-c2nc(-c3ccncc3)no2)cn1Cc1noc(-c2ccccc2)n1` gave USP17 inh -24, OTUD3 inh -11, USP8 block 53*, USP28 block -47, USP10 inh -7 and USP30 block -180.
`COc1ccc(OC)c(NC(=O)CS(=O)(=O)c2cn(CC(=O)N3CCC(C)CC3)c3ccccc23)c1` gave USP17 inh 51*, OTUD3 inh 8, USP8 block 32*, USP28 block 19, USP10 inh -7 and USP30 block 9.
`O=C(NC1CCCC1)c1ccccc1N1C(=O)[C@@H]2Cc3c([nH]c4ccccc34)C(c3cccc(Cl)c3)N2C1=O` (some centres undefined) gave USP17 inh -32, OTUD3 inh -24, USP8 block -35, USP28 block -32, USP10 inh -4 and USP30 block -204.
`CCn1c(SCC(=O)N2CCc3ccccc32)nnc1-c1ccc2c(c1)OCCO2` gave USP17 inh 58*, OTUD3 inh 28, USP8 block -17, USP28 block 4, USP10 inh -3 and USP30 block 74*.
`O=C(Nc1ccc(N2CCOCC2)cc1)c1cc(=O)[nH]c2ccccc12` gave USP17 inh 60*, OTUD3 inh 10, USP8 block 24, USP28 block 9, USP10 inh 8 and USP30 block 9.
Screening Cc1c(C)c2sc(=O)[nH]c2[nH]c1=O returned USP17 inh 24, OTUD3 inh 1, USP8 block -8, USP28 block 9, USP10 inh 0 and USP30 block 1.
COc1ccc(C(NS(=O)(=O)c2ccc(S(=O)(=O)N3CCOCC3)cc2)c2ccccc2)cc1 (centres undefined) was read as USP17 inh 9, OTUD3 inh 9, USP8 block -30, USP28 block 12, USP10 inh 9 and USP30 block 36*.
Cc1ccc(NC(=O)c2cc(-c3cccnc3)n[nH]2)cc1F was read as USP17 inh 40*, OTUD3 inh 29, USP8 block 99*, USP28 block 34*, USP10 inh 26 and USP30 block 49*.
For CCOC(=O)c1cc2c(CSc3ccccc3)nn(C)c2s1 the results were USP17 inh 28, OTUD3 inh 26, USP8 block 28, USP28 block 34*, USP10 inh 9 and USP30 block 36*.
Screening Cc1c(Cl)cccc1Nc1nc2c(S(=O)(=O)c3ccccc3)nnn2c2ccc(Cl)cc12 returned USP17 inh 57*, OTUD3 inh 1, USP8 block 10 and USP10 inh 10.
`COc1ccc(N2CCN(C(=O)CN3C(=O)[C@H]4CCCN4c4ncccc43)CC2)cc1` gave USP17 inh 34*, OTUD3 inh -22, USP8 block 3, USP28 block -20, USP10 inh -1 and USP30 block -74.
CCN(CC)CCNC(=O)c1ccc2nnc(C3CN(c4ncccn4)CCN3C)n2c1 (centres undefined) was read as USP17 inh 1, OTUD3 inh 2, USP8 block -25, USP28 block 0, USP10 inh -1 and USP30 block 7.
For CC(=O)c1cccc(NC(=O)c2ccc3[nH]c4c(c3c2)CC(C)CC4)c1 (centres undefined) the results were USP17 inh 54*, OTUD3 inh -3, USP8 block 83*, USP28 block 16, USP10 inh -3 and USP30 block -6.
